# According to PubChem BioAssay (NCATS):
# Inconclusive results are not listed. A call without a number means that no potency is given here. Activity calls are given as the source filed them. Calls come from the whole dose curve; as a rule, active = well fitted cell-killing curve with a large enough effect; inconclusive = small, poorly fitted or top-dose-only effect, or effect the other way; inactive = flat fitted curve, though single readings scatter.
# Tested on: Hek293T
# Experiment: Primary qHTS to identify gynecologic anti-cancer compounds using libraries of approved drugs and bioactive compounds (AID 1345084); note: nearly all actives have a fitted effect of over 55% in size
# Details: Gynecologic cancer cell panel viability, ATPlite luminescence, 48 h, control line for the selectivity index; series mostly up to 57.5 µM
# How it was run: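 48 h compound exposure at 37 C, 5% CO2; five-point qHTS. ATPlite luminescence readout of cell ATP.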
row,Compound,Potency
1,COc1ccc(-c2nc(-c3ccc(-c4cccc(Cl)c4)o3)[nH]c2-c2ccc(OC)cc2)cc1,inactive
2,CC(=O)c1c(O)cc(O[C@@H]2O[C@H](CO)[C@@H](O)[C@H](O)[C@H]2O)cc1O,inactive
3,C=C1C(O)C(O)C2(CC3C(C)=CCC4C(C)(CO)CCCC34C)OC2C1O (configuration not stated),inactive
4,O=C1NC(Cc2c[nH]c3ccccc23)C(=O)NC1Cc1c[nH]c2ccccc12 (configuration not stated),inactive
5,CC1CCC2(C=O)C(CO)=CCCC2C1(C)CC(=O)O (configuration not stated),inactive
6,COc1cc(C)c(C(=O)O[C@H]2[C@@H](OC(C)=O)[C@H](n3ccc(=O)[nH]c3=O)O[C@@H]2CO)c(OC)c1,inactive
7,COC(=O)C1=CO[C@@H](O[C@@H]2O[C@H](CO)[C@@H](O)[C@H](O)[C@H]2O)[C@@H]2[C@@](C)(O)[C@@H](OC(=O)/C=C/c3ccc(O)cc3)C[C@]12O,inactive
8,C[C@@H]([C@@H](O)c1ccc(O)cc1)N1CCC(O)(c2ccccc2)CC1,inactive
9,N#C[C@@H]1C[C@H](F)CN1C(=O)CNC1[C@H]2CN(C(=O)c3ccc(F)cc3)C[C@@H]12 (some centres not stated),inactive
10,C=C1CCC2C(C)(C(=O)OC)CCCC2(C)C1CCC(C)CC(=O)O (configuration not stated),inactive
11,C[C@@H]1C(=O)O[C@H]2C[C@]34[C@H]5C[C@@H](C(C)(C)C)[C@]36[C@@H](OC(=O)[C@H]6O)O[C@]4(C(=O)O5)[C@]21O,inactive
12,COC(=O)C1=COC(O[C@@H]2O[C@H](CO)[C@@H](O)[C@H](O)[C@H]2O)[C@H]2[C@@H]1[C@H](OC(=O)CCc1ccc(O)cc1)C[C@]2(C)O (some centres not stated),inactive
